The results in this text go back to PubChem BioAssay AID1527 (The Scripps Research Institute Molecular Screening Center, 2009).

The term inhibition denotes the drop in the measured response relative to a control, in per cent.

Structures are written as SMILES. Hit rate of the full screen: of about 290,000 compounds, about 2,600 (0.9%) were called active.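 How the source made its calls: active means inhibition above the mean of all tested compounds plus 3 SD, cutoff set per screening run (cut at about 7.5% in these data); inactive means the rest.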 The entries come from a sample that favours actives as a whole.

The assay relates to VIM-2 metallo-beta-lactamase (Pseudomonas aeruginosa). Put plainly: inhibition of VIM-2 nitrocefin hydrolysis – biochemical, epi-absorbance readout, Pseudomonas aeruginosa enzyme, primary screen (AID 1527).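 Further: red hydrolysis product quenches plate fluorescence so inhibitors raise well fluorescence; 0% = enzyme with DMSO and 100% = DMSO without enzyme.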 To be noted: purified VIM-2, nitrocefin hydrolysis, epi-absorbance fluorescence; at 5.6 µM; hits give high values.
Turning to `Cc1ccc(CNC(=O)C2CCCN2S(=O)(=O)c2ccc3c(c2)C(C)(C)C(=O)N3C)cc1` (configuration not stated), the inhibition was -0.78% (inactive).

In the case of `CCc1cc(=O)oc2cc(C)cc(OCC(=O)N3CCC[C@@H]3C(=O)O)c12`, the inhibition was 14.5% (active). The figure for `COc1ccc(S(=O)(=O)NC(C)C(=O)NCc2ccncc2)cc1Cl` (configuration not stated) is -2.14% (inactive); for `COc1ccccc1CCNS(=O)(=O)c1cc2c3c(c1)C(C)C(=O)N3CCC2` (configuration not stated) it is 1.4% (inactive).

`Cc1nn2c3cc(N4CCOCC4)ccc3nc2c2ccccc12`: the inhibition is 10.9% (active). In the case of `COc1cc(/C=C2\SC(=O)NC2=O)ccc1OCc1ccc(Cl)nc1` it was -1.77% (inactive). The figure for `Cc1nc(/N=C(\N)NC(=O)NC2CCCCC2)nc2ccccc12` is -2.89% (inactive); for `COc1cc(OC)c(NS(=O)(=O)c2cn(C)cn2)cc1Cl` it is -2.52% (inactive); for `COc1cc(CN2CCN(Cc3ccc(C)cc3)CC2)c([N+](=O)[O-])cc1OC` it is 0.03% (inactive).

For `CN1CCN(Cc2c(C(=O)N3CCc4ccccc4C3)nc3ccc(Cl)cn23)CC1`, the inhibition is 1.36% (inactive). The figure for `O=C(Nc1nnc(C2CC2)s1)c1cc(Cl)sc1Cl` is -3.26% (inactive); for `CC(=O)c1cccc(NC(=O)COc2ccc(S(=O)(=O)N3CCOCC3)cc2)c1` it is -2.94% (inactive). As for `CCC(C)c1ccc(NC(=S)N2CCCC2)cc1` (configuration not stated), the inhibition was -4.58% (inactive). The figure for `COc1ccccc1OCCn1c(SCC(N)=O)nc2ccccc21` is -0.1% (inactive); for `O=C1Nc2ccccc2/C1=C/c1ccnc2ccccc12` it is 8.11% (active). In the case of `OC(CN1C2=NCCCN2c2ccccc21)c1ccc(Br)cc1` (configuration not stated) it was -1.66% (inactive); in that of `CC1CCN(C2=NC(=O)/C(=C/c3ccc(O)cc3)S2)CC1`, 1.8% (inactive); in that of `C/C(=N\Nc1ncc(Cl)cc1Cl)c1cccs1`, -1.51% (inactive). The figure for `Cn1c(=O)c(Sc2ccc(Cl)cc2)c(O)c2ccccc21` is -2.02% (inactive); for `O=c1c2ccccc2oc2nc(C3CCCCC3)n(Cc3ccco3)c(=O)c12` it is -2.32% (inactive); for `Cc1ccc(Oc2nc(-c3ccccn3)nc3ccccc23)cc1` it is -1.45% (inactive).

For the compound `O=c1oc2ccccc2c(NC2CCCCC2)c1NS(=O)(=O)c1ccc(Cl)cc1`, the inhibition was -2.68% (inactive).

In the case of `COc1ccc(C(=O)C2CCCN(C(=O)c3cc(C)on3)C2)cc1F` (configuration not stated), the inhibition was -2.54% (inactive). Regarding `CN(C)CCSc1nc(N)c2c3c(sc2n1)COC(C)(C)C3`, the inhibition was 10.3% (active).

For the compound `CCn1cc(CN2CCC(C(=O)Nc3cccc(-c4cccc(Cl)c4)c3)CC2)c(C)n1`, the inhibition is -1.75% (inactive). For `CCOC(=O)CSc1nc2ccc(C)cc2n2cnnc12`, the inhibition was 9.79% (active). `CCOCCCNc1nc(-c2ccccc2)nc2ccccc12`: the inhibition is 1.44% (inactive).

Take `Cc1ccc(-n2c(-c3ccc(Cl)cc3)n[nH]c2=S)cc1`: the inhibition is -3.52% (inactive).

As to `COc1ccc(-c2nn(C)c(=O)c3ccccc23)cc1CNC(=O)C1CCCCC1`, the inhibition is 8.72% (active).

On to `O=C(N/N=C/c1ccc(Cl)c(Cl)c1)c1ccc2nc[nH]c2c1`, for which the inhibition was -1.16% (inactive).

As to `COc1ccccc1NC(=O)c1cc(N2C(=O)C3C4CCC(C4)C3C2=O)ccc1Cl` (configuration not stated), the inhibition was -0.65% (inactive).

In the case of `COCCNC(=O)c1ccc(-n2c(SCc3cccnc3)nc3ccccc3c2=O)cc1`, the inhibition is -1.16% (inactive). In the case of `CCCc1[nH]nc2c1C(C1CC=CCC1)C(C#N)=C(N)O2` (configuration not stated) it was 1.47% (inactive); in that of `CCCc1ccc(OCCNC(=O)c2ccco2)cc1`, 33.4% (active); in that of `CC1CCCCC1NC(=O)/C(C#N)=C/C=C/c1ccccc1[N+](=O)[O-]` (configuration not stated), -2.25% (inactive). As to `Cc1[nH][nH]c(=O)c1N=Nc1ccccc1`, the inhibition is -4.7% (inactive). The figure for `CCc1cc(=O)oc2cc(C)cc(OC(C)C(=O)O)c12` (configuration not stated) is -2.35% (inactive); for `Cc1sc2ncn(CC(=O)NCCCC(=O)NCc3ccc(F)cc3)c(=O)c2c1C` it is 0.04% (inactive). The figure for `COc1ccccc1NC(=O)CCN1CCN(c2ccc(Cl)cc2)CC1` is 0.08% (inactive); for `COc1cc(/C=N/Nc2nn3cnnc3c3ccccc23)cc(OC)c1OC` it is 25.2% (active); for `O=S(=O)(c1ccc(Br)cc1)N1CCC(c2nc3ccccc3[nH]2)CC1` it is -4.39% (inactive). Turning to `CCOC(=O)c1sc(NC(=S)n2cc(C)cn2)c(C(=O)OCC)c1C`, the inhibition is -2.26% (inactive). Consider `COc1ccc(COC(=O)c2ccc(Cl)c(S(=O)(=O)N3CCOCC3)c2)cc1F`, for which the inhibition is -3.64% (inactive). Regarding `O=C1c2ccccc2C(=O)c2c1cccc2N1CCN(Cc2ccccc2)CC1`, the inhibition was -2.44% (inactive). In the case of `COc1ccc(N2CCN(C(=O)c3ccccc3NC(=O)C3=C(C)OCCS3)CC2)cc1` it was -0.86% (inactive). In the case of `O=C(O)CC/C(=C\c1cc2c(cc1Br)OCO2)c1nc2ccccc2s1` it was 7.92% (active); in that of `Cc1ccc2c(C)c(C(=O)N3CCN(c4ccncc4)CC3)oc2c1C`, 3.45% (inactive); in that of `Cc1cc(S(=O)(=O)NCc2ccccn2)c(Cl)cc1Cl`, -1.51% (inactive). In the case of `CN1C(=O)/C(=C\c2cc(Br)cs2)c2ccccc21` it was 0.8% (inactive); in that of `O=C1/C(=C/c2ccc3c(c2)OCO3)Oc2cc(OCC(=O)N3CC(O)C[C@H]3C(=O)O)ccc21` (some centres not stated), -0.7% (inactive).

Turning to `COc1ccc(S(=O)(=O)N2CCN(C(=O)N(C)C)C2C)cc1` (configuration not stated), the inhibition was -2.86% (inactive).

Regarding `CCOC(=O)C1CCN(c2ncnc3c2oc2ccc(Br)cc23)CC1`, the inhibition was -2.16% (inactive). With `COc1ccc(CSc2nnnn2-c2ccc(C(=O)O)cc2)cc1`, the inhibition was -2.38% (inactive).

Regarding `Cc1ccc2nc(Nc3ccccc3)cc(C)c2c1`, the inhibition is 0.49% (inactive).

Turning to `Nc1nc(SCc2cccc(Br)c2)n[nH]1`, the inhibition is -2.53% (inactive). `CN1C(=O)c2cccc3c(N)ccc(c23)C1=O`: the inhibition was 50.1% (active).

Turning to `COc1ccccc1N(C)C(=O)c1cc(S(=O)(=O)N2CCc3ccccc32)cn1C`, the inhibition is -4.13% (inactive). For the compound `CC(NS(=O)(=O)c1ccccc1)c1n[nH]c(=S)n1-c1ccccc1` (configuration not stated), the inhibition is 14.9% (active). In the case of `CCc1cc(C(N)=O)c(NC(=O)c2ccc(OC)cc2)s1` it was -2.73% (inactive); in that of `O=C(CCCN1C(=O)c2cccc3cccc(c23)C1=O)N1CCN(Cc2ccc3c(c2)OCO3)CC1`, 4.6% (inactive); in that of `CCCc1ccc(OCC(=O)NNC(=S)NC(=O)c2ccco2)cc1`, -2.04% (inactive). The figure for `Cn1c(C(=O)N2CCC(C(N)=O)CC2)cc2c(=O)n(C)c3ccccc3c21` is 2.96% (inactive); for `O=C(NC(=S)Nc1ccccc1C(=O)O)c1ccc(-c2ccc(Br)cc2)o1` it is 19.4% (active); for `O=C(COc1ccc2c3c(c(=O)oc2c1)CCCC3)NCC(O)c1ccccc1` (configuration not stated) it is 6.2% (inactive). The figure for `CCC1(C)Cc2c(sc3nc(SC)nc(N)c23)CO1` (configuration not stated) is -3.26% (inactive); for `NC(=O)c1ccc(NC(=O)COC(=O)c2c3c(nc4ccccc24)/C(=C\c2ccc4c(c2)OCO4)CCC3)cc1` it is 20.7% (active).

For `CCN(CC)CCNc1ccc(Cl)cc1[N+](=O)[O-]`, the inhibition is 0.16% (inactive). `Cc1ccn2c(c1)nc(=O)c1cc(S(=O)(=O)N3CCC(C)CC3)ccc12`: the inhibition is 3.01% (inactive).

With `COc1ccc(/C=C/C(=O)NC(=S)N2CCCC(C(N)=O)C2)cc1` (configuration not stated), the inhibition is -3% (inactive).

Consider `Clc1ccc(CN2CCCCCC2)cc1Cl`, for which the inhibition was -2.14% (inactive). In the case of `N#Cc1ccc(/C=C2\CCn3c2nc2cc(C(=O)O)ccc2c3=O)cc1` it was 3.37% (inactive). In the case of `COc1cc(-c2nnn(CC(=O)NCc3ccccc3)n2)cc(OC)c1OC`, the inhibition was -0.9% (inactive). The figure for `Cc1ccc2nc(C)c3c(c2c1)N(c1ccccc1)CC3` is 14.6% (active). Turning to `Cc1ccc(NS(=O)(=O)c2cn(C)c(=O)n(C)c2=O)c(C)c1`, the inhibition is -0.4% (inactive). The figure for `CCOc1ccc(C)cc1S(=O)(=O)NC1CCCCCC1` is -2.78% (inactive). Turning to `CCCCc1nc2cc(C(=O)NCCc3cnn(C)c3)ccc2o1`, the inhibition is 1.12% (inactive). The figure for `COc1ccc(OCCn2ccnc2C)cc1` is 0.01% (inactive); for `Cc1nc2ccccc2c2oc(C(=O)NCCCN3CCC(C)CC3)cc12` it is 16.2% (active); for `COc1ccc(/C=N/Nc2nc3ccccc3o2)cc1OC` it is -2.44% (inactive).

Consider `Cc1nccc(-c2ccc(-n3c(C)ccc3C)cc2)n1`, for which the inhibition was -2.42% (inactive). In the case of `Cc1cc(NCc2ccco2)n2c(nc3ccccc32)c1C#N` it was 23.1% (active); in that of `CC1CN(S(=O)(=O)c2ccc(C(=O)Nc3sccc3C(N)=O)cc2)CC(C)O1` (configuration not stated), -1.24% (inactive). The figure for `COc1cccc(/C=C2\Sc3ccc(C(=O)NCC4CCCO4)cc3N(C)C2=O)c1` (configuration not stated) is 2.03% (inactive). For the compound `COc1ccc(-n2c(-c3ccc(OC)c(OC)c3)n[nH]c2=S)cc1`, the inhibition was 9.11% (active). For the compound `Cc1cc2c(cc1C)N(Cc1ccccc1)C1=NCCCN12`, the inhibition is 8.88% (active). As to `Cc1c(OC(C)C(=O)N[C@@H](Cc2ccccc2)C(=O)O)ccc2c3c(c(=O)oc12)CCCC3` (some centres not stated), the inhibition is 6.52% (inactive). The figure for `COc1ccc(C(=O)/C=C/c2cccnc2)c(OC)c1` is -1.09% (inactive). Turning to `Cc1ccc(N/N=C2\COC(C)(C)CC2=O)cc1`, the inhibition was -2.64% (inactive). As for `CCCCC(CC(C)O)c1n[nH]c(=S)n1-c1ccccc1` (configuration not stated), the inhibition is -4.22% (inactive). `CCCCNC(=O)c1ccccc1NC(=O)C1=C(C)OCCS1`: the inhibition is -1.59% (inactive).

Take `O=C(NCCCc1ccccc1)C1CCC(=O)N(CCc2ccc(Cl)cc2)C1` (configuration not stated): the inhibition is -1.97% (inactive). For the compound `COc1ccc(C(CNC(=O)COc2ccccc2OC)N2CCCCC2)cc1` (configuration not stated), the inhibition was -0.07% (inactive). As to `O=C(NCCc1cccc(F)c1)C1CCCN(c2nc3ccccc3s2)C1` (configuration not stated), the inhibition was 0.44% (inactive). In the case of `COCCNc1ccc(-c2n[nH]c(=O)c3ccccc23)cc1[N+](=O)[O-]` it was 10.5% (active); in that of `Cc1nc(N=C(N)N)nc2c(C)cccc12`, 8.56% (active); in that of `O=C(O)CCCn1c(=O)c2cccn2c2ccc(F)cc21`, -1.43% (inactive). In the case of `CCCCn1c(N)c(N(CC)C(=O)c2ccccc2C(F)(F)F)c(=O)[nH]c1=O`, the inhibition is -0.36% (inactive).
